In ChEMBL document CHEMBL3988442, “University of Dundee, Small-Polar-MMV Screening Library” (2021) one finds PXC50 and Percent Effect data, which are given here for five molecules.

Assay [1] addresses T1, Methionyl-tRNA synthetase, putative (Leishmania donovani (strain BPK282A1)) (UniProt E9BF75).
T1 sequence (whole entry): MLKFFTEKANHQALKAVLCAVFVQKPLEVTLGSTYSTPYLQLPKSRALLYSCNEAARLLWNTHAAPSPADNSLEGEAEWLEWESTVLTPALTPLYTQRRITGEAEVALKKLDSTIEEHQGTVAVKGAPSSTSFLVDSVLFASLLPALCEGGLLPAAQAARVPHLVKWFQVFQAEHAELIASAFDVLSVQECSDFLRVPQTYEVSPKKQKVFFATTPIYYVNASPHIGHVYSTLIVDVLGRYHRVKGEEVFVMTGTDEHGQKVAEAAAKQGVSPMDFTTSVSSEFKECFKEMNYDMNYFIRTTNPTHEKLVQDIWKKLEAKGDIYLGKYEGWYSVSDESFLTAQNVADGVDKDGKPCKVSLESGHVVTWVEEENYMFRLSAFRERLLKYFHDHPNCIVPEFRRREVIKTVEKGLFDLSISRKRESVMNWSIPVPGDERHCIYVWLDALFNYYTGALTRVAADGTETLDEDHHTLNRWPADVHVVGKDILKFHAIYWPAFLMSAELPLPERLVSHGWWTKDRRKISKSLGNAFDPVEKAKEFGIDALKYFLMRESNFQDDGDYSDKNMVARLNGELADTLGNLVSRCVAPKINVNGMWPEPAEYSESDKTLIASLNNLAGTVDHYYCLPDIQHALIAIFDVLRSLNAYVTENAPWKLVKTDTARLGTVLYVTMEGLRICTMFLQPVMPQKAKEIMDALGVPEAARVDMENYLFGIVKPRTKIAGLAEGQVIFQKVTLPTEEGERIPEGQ
The assay can be described thus: Leishmania donovani Methionine tRNA synthetase (LdMetRS):v7. Dose response assay. The class given is functional. Also on record: conc 80 nM, time 150 minutes.

Assay [2] deals with Protein translocase subunit SecA (Escherichia coli (strain K12)) (UniProt P10408). Briefly: Assay to Identify E. coli SecA ATPase Inhibitors. The class given is functional. Also on record: scale not given: direction of the effect not stated beside the values. To be noted: 30 µM.
Protein translocase subunit SecA (Escherichia coli (strain K12)), sequence (P10408 whole entry): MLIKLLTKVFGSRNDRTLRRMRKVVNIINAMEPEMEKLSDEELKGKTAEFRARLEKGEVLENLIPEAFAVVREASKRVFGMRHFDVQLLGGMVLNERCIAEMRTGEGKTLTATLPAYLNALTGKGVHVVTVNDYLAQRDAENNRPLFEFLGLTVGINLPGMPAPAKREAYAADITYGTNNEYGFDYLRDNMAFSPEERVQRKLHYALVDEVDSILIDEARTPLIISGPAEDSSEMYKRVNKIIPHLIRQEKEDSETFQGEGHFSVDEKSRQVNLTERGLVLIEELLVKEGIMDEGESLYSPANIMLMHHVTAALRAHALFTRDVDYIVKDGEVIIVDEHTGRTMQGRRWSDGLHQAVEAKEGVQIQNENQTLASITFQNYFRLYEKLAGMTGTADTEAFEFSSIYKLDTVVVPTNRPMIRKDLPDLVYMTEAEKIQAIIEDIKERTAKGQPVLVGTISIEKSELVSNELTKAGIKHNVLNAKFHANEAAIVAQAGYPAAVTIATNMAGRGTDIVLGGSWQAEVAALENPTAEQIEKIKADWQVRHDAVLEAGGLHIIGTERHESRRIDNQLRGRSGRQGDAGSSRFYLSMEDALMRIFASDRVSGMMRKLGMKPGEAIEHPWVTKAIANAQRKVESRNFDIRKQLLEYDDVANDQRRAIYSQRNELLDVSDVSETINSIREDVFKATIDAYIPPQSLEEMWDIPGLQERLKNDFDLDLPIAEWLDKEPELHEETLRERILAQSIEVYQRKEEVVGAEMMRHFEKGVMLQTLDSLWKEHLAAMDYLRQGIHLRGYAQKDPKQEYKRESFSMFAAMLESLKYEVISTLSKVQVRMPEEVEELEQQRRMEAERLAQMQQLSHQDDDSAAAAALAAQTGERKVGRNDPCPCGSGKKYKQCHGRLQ
Assay [3] addresses T2, Ubiquitin-activating enzyme e1, putative (Leishmania donovani (strain BPK282A1)) (UniProt E9BSI1).
T2 sequence (whole entry): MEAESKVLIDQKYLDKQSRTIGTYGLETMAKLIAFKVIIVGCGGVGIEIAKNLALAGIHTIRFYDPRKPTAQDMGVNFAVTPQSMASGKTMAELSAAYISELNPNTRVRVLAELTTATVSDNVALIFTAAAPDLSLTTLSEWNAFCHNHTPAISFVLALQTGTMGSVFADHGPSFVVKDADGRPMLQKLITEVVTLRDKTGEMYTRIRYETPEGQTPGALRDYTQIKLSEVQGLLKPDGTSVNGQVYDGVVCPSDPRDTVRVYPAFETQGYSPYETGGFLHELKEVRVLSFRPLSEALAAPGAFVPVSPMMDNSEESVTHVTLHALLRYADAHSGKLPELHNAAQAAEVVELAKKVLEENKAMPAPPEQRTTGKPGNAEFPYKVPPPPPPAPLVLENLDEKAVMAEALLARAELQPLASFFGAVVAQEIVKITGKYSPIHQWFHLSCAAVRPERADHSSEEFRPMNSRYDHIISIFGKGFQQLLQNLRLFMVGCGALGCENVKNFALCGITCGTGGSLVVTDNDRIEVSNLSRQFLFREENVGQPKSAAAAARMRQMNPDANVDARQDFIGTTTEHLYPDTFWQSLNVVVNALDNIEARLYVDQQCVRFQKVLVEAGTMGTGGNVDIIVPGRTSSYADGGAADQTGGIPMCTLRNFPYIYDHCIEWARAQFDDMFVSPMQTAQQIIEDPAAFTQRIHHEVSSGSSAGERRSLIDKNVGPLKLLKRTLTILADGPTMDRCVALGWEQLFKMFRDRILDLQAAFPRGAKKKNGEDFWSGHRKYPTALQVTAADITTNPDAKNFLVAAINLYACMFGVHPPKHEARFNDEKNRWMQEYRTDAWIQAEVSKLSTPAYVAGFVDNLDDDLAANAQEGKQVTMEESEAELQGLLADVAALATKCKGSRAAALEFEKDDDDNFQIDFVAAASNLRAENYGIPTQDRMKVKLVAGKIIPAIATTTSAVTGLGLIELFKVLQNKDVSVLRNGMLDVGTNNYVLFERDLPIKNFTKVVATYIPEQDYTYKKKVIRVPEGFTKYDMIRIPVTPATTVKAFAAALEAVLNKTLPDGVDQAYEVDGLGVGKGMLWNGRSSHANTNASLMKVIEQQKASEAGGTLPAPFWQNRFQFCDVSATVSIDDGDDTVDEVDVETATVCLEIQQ
The assay can be described thus: Leishmania donovani Ubiquitin Activating Enzyme (LdE1). The assay is classed as functional. Details: scale not given: direction of the effect not stated beside the values. To be noted: 30 µM.

Assay [4] deals with T3, Aspartate--tRNA(Asp/Asn) ligase (Mycobacterium tuberculosis (strain ATCC 25618 / H37Rv)) (UniProt P9WFW3).
T3 sequence (whole entry): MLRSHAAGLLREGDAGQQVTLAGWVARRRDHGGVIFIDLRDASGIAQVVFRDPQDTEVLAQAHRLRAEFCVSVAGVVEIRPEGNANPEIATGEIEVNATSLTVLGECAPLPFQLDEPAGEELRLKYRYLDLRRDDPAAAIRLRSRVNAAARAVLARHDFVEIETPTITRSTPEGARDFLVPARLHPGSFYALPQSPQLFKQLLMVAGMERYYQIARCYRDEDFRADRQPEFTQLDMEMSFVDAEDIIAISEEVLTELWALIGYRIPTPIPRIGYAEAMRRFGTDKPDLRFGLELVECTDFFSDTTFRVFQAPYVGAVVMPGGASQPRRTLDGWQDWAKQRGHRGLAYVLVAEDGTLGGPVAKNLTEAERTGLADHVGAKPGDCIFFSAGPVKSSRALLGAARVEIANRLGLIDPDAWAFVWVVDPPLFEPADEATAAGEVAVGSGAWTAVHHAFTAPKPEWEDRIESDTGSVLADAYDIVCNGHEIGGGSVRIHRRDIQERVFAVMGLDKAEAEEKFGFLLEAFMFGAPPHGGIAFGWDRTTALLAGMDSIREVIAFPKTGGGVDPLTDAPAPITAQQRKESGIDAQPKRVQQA
The assay can be described thus: Assay for Asp RNA synthetase-1 from Mycobacterium tuberculosis. The class given is functional. Also on record: scale not given: direction of the effect not stated beside the values. To be noted: 30 µM.

Assay [5] concerns the target AMP-activated protein kinase, AMPK (Homo sapiens) (UniProt P54646+O43741+P54619+Q9UGJ0+Q9Y478+Q13131+Q9UGI9). The assay can be described thus: AMP-dependent Kinase enzyme assay. An in vitro enzyme assay that detects ADP turnover that is directly proportional to AMPK activity. This uses naive AMPK that is activated during the assay with MK-8722. The assay is classed as functional. To be noted: 30 µM. Also on record: scale not given: direction of the effect not stated beside the values.

The target of assay [6] is Sialic acid-binding Ig-like lectin 9 (Homo sapiens) (UniProt Q9Y336). The assay can be described thus: Hs-Siglec9 ALPHAscreen SOP 20170721. Details: scale not given: direction of the effect not stated beside the values. The note with it: 10 µM.
Sialic acid-binding Ig-like lectin 9 (Homo sapiens), sequence (Q9Y336 whole entry): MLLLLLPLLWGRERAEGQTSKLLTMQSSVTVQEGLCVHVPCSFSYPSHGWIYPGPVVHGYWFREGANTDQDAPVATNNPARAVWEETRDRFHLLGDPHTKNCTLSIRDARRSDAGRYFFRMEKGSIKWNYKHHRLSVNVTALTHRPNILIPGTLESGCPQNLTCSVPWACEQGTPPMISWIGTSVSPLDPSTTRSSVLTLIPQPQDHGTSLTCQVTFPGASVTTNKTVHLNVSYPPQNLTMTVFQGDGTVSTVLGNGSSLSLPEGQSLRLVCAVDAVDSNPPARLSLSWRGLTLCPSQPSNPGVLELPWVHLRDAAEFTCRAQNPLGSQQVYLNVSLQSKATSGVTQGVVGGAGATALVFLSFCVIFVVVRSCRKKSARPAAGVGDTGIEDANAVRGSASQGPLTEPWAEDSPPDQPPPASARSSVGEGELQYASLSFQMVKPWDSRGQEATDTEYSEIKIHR
Assay [7] relates to Trypanosoma cruzi. The assay can be described thus: Trypanosoma cruzi phosphomannomutase and mannose-1-phosphate guanylyltransferase assay. The class given is functional. To be noted: 10 µM. Also on record: scale not given: direction of the effect not stated beside the values.
In assay [8] the target is T4, Arginase-2, mitochondrial (Homo sapiens) (UniProt P78540).
T4 sequence (whole entry): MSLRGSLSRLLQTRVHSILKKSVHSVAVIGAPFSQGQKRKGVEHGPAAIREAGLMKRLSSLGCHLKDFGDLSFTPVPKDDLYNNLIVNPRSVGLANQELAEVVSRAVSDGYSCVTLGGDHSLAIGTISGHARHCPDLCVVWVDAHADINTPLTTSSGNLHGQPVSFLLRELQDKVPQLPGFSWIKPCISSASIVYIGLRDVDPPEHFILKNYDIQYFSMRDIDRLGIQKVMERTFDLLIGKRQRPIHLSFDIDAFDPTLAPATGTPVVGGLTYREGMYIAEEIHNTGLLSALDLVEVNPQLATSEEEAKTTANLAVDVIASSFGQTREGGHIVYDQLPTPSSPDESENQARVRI
The assay can be described thus: in vitro enzyme assay to detect the production of urea directly proportional to the activity of Arginase II. Details: scale not given: in the data most compounds retested in dose-response had high values. The note with it: 33.3 µM. The class given is functional.

Assay [9] deals with T5, Proteasome subunit beta (Trypanosoma cruzi) (UniProt O96673).
T5 sequence (whole entry): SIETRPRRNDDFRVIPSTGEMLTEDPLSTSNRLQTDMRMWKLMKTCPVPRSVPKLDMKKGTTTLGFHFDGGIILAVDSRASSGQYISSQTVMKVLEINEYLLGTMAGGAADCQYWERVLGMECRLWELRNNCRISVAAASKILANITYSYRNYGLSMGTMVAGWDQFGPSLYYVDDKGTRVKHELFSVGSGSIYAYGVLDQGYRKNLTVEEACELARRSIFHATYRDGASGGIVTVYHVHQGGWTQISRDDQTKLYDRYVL
Briefly: Trypanosoma cruzi proteasome chymotrypsin-like activity (TcProtChymo) assay. The class given is functional. Details: scale not given: in the data most compounds retested in dose-response had high values. To be noted: 9.37 µM.

For assay [10], the species on record is Homo sapiens. Briefly: To identify inhibition of the IFN signalling (Jak-Stat) pathway via expression of an eGFP reporter gene under the control of an IFN-stimulated response element (ISRE) containing MxA promoter. The assay is classed as functional. Details: scale not given: direction of the effect not stated beside the values. To be noted: 30 µM. For orientation: Reporter assays use an easily measured gene product as a stand-in for the process of interest.

The target in assay [11] is Shiga toxin 2 (Escherichia coli O157:H7) (UniProt P09385+P09386). Briefly: E. coli 0.157:H7 Shiga Toxin SOP - stx2 screening assay. The class given is functional. Details: scale not given: direction of the effect not stated beside the values. To be noted: 30 µM.
The target of assay [12] is T6, Tyrosyl-tRNA synthetase, putative (Trypanosoma cruzi (strain CL Brener)) (UniProt Q4DSP6).
T6 sequence (whole entry): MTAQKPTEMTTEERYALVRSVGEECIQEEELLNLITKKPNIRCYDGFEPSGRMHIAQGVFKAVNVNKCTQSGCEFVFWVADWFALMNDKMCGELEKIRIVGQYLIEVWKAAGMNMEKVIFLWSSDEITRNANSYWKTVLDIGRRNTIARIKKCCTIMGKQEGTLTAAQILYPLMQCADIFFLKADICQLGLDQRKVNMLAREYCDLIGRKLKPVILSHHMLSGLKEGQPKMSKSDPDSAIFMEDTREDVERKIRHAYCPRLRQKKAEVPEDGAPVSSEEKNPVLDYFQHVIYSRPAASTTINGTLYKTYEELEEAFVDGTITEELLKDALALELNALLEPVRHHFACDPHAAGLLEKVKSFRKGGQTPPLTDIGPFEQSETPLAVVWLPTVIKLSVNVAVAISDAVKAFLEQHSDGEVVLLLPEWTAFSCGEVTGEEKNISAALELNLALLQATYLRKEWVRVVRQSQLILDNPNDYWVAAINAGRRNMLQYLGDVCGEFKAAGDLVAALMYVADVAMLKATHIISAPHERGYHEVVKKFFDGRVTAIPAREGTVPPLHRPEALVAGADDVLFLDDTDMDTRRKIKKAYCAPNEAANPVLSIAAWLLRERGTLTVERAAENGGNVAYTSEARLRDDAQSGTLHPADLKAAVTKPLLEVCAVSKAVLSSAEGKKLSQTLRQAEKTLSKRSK
Briefly: Trypanosoma cruzi tyrosyl tRNA synthetase (TcYRS) _High Tyrosine SOP. The class given is functional. The note with it: 30 µM. Details: scale not given: in the data most compounds retested in dose-response had high values.

For assay [13], the target named is T6, Tyrosyl-tRNA synthetase, putative (Trypanosoma cruzi (strain CL Brener)). Briefly: Trypanosoma cruzi tyrosyl tRNA synthetase (TcYRS) SOP. The class given is functional. Also on record: scale not given: direction of the effect not stated beside the values. To be noted: 30 µM.
Assay [14] addresses Chromo domain-containing protein 1 (Saccharomyces cerevisiae (strain ATCC 204508 / S288c) (Baker's yeast)) (UniProt P32657). Briefly: ScCHD-1 Enzyme Inhibition Assay. Also on record: scale not given: in the data most compounds retested in dose-response had high values. To be noted: 30 µM. The class given is functional.

For some assays here: Measured potencies and affinities stand elsewhere. Some results are limits rather than exact numbers.

Chromo domain-containing protein 1 (Saccharomyces cerevisiae (strain ATCC 204508 / S288c) (Baker's yeast)), sequence (P32657 whole entry, the tested form may be a part): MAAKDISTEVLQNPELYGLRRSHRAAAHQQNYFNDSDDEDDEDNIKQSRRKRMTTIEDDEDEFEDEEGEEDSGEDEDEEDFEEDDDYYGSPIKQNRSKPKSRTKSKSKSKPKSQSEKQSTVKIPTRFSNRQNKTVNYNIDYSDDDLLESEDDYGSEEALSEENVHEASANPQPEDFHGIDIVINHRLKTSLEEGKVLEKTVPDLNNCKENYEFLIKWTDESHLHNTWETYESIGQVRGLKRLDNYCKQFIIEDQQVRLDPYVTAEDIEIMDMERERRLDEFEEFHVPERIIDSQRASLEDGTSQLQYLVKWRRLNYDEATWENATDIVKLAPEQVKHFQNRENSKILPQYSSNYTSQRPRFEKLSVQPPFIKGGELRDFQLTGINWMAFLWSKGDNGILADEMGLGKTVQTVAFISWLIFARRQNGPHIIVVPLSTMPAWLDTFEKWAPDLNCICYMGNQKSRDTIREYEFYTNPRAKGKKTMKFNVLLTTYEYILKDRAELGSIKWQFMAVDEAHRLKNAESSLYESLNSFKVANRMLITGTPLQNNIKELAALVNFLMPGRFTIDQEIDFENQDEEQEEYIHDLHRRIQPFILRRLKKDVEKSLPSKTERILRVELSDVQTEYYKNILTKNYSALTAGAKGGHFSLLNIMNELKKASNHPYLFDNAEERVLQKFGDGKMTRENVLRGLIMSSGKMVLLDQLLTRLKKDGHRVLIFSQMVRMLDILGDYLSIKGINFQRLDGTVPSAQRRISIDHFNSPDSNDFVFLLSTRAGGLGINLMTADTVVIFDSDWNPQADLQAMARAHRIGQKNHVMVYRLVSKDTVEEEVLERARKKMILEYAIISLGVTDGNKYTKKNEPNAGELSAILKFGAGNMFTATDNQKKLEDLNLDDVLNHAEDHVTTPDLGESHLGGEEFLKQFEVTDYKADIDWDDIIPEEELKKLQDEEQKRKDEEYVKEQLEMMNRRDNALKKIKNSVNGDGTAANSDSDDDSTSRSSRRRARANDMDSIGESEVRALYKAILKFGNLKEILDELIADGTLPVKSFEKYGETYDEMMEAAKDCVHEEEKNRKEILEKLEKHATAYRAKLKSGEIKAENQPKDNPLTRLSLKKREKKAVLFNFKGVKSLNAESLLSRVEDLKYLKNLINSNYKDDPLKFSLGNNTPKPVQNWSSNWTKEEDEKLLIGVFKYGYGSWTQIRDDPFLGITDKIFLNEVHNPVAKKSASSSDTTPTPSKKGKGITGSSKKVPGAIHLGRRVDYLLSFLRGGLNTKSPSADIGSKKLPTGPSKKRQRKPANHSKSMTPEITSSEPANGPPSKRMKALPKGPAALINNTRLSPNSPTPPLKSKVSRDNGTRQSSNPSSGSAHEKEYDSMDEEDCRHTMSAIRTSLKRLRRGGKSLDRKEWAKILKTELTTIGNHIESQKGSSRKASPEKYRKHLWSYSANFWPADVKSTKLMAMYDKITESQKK

`OCCN1CCC(F)(F)C2(CCN(c3cccnc3)C2)C1` (stereo not given): the PXC50 in [1] (MAX_EFFECT 6.355140187) and in assay [1] (MAX_EFFECT 7.256235828) was < 4 throughout.
For `Oc1cc(Cl)cc(Cl)c1`, the PXC50 in assay [1] (MAX_EFFECT 13.49809886) and in assay [1] (MAX_EFFECT 17.06263499) was < 3 throughout.
Regarding `Clc1cc(Cl)cc(CNCCc2ccccc2)c1`, in assay [1] (BOTTOM -4.203249798, HILLSLOPE 1.160005452, MAX_EFFECT 61.75908222, TOP 67.85944211), the PXC50 worked out at 3.6.
Turning to `FC(F)(F)c1cc(-c2cccs2)nc(N2CCN3CCCC3C2)n1` (stereo not given), the PXC50 in assay [1] (MAX_EFFECT 13.05483029) and in [1] (MAX_EFFECT 13.8381201) was < 4 in each case.
`CS(=O)(=O)N1CCC(C(=O)N2CCC3(CC2)OCCCO3)CC1`: the Percent Effect in assay [2] was -4.7%; in assay [3], 20.8%; in [4], 3.34%; in assay [5], -4.81%; in assay [6], -12.3%; in [7] it was 5.23%. Further, the Percent Effect in assay [8] is 3.23%; in assay [9], 12.2%; in assay [10], 14.4%; in [11] it was -32.1%; in assay [12] it was 6.35%; in assay [13] it was 21.8%. For the same molecule, the Percent Effect in assay [14] is -10.8%.
